The full ranking holds about 16,000 sequences; the median of “rpm ratio (pull-down/input)” is about 0.94, and the highest 2% start at about 1.7. The sample holds the highest values, similar sequences and a random draw of the others, so the mix is not that of the screen.
The sequences below were run against T1, MBP-FoxP1dN (Mus musculus, UniProt P58462 326-579) (assay: PD-seq (MBP pull-down with sequencing); 20 mM Tris-HCl pH 7.5, 100 mM NaCl, 1.5 mM MgCl2, 0.4 uM protein, 0.1 uM dsDNA library, 30 min, room temperature, amylose pull-down; high values mean tight binding). Details: protein: recombinant; tags: His6-MBP; chain copies: 2; dsDNA, one strand shown.
T1 sequence: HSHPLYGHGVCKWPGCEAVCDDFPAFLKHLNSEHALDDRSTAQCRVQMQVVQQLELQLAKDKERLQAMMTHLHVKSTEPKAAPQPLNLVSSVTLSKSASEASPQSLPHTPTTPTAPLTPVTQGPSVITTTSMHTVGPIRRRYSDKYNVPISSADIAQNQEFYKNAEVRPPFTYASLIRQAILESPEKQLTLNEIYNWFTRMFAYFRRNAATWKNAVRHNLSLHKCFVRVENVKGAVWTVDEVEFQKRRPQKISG
Method in brief: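 A fragment of mouse FoxP3 or FoxP1 without its N-terminus, carrying a His6-MBP tag and produced in E. coli, was combined at 0.4 µM with a 0.1 µM degenerate double-stranded DNA library filled in with Klenow. The mixture sat for 30 min at room temperature in Tris pH 7.5 buffer containing NaCl and MgCl2. Protein–DNA complexes were captured on amylose resin, washed three times, and the DNA was freed with proteinase K, barcoded by PCR and sequenced on Illumina. Binding is expressed as reads-per-million enrichment of pull-down over input, with replicates pooled.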

Sequence	binding signal
GATGATTGTTCTCCCAGCTGATGAATTCTGAATATCGAGTAAACAAATTTTCCTAATCTTTCTGTTCAAGCGCCATCTAC	0.974 RPM ratio (pull-down/input)
GATGATTGTTCTCCCAGCTGATGAATTTCTGTAATCGAGTAAACAAATTTTCCTAATCTTTCTGTTCAAGCGCCATCTAC	1.49 RPM ratio (pull-down/input)
GATGATTGTTCTCCCAGCTGATGAATTATCAATATCGAGTAAACAAATTTTCCTAATCTTTCTGTTCAAGCGCCATCTAC	1.96 RPM ratio (pull-down/input)
GATGATTGTTCTCCCAGCTGATGAATTTACTTTATCGAGTAAACAAATTTTCCTAATCTTTCTGTTCAAGCGCCATCTAC	1.46 RPM ratio (pull-down/input)
GATGATTGTTCTCCCAGCTGATGAATTTTTACAATCGAGTAAACAAATTTTCCTAATCTTTCTGTTCAAGCGCCATCTAC	1.23 RPM ratio (pull-down/input)
GATGATTGTTCTCCCAGCTGATGAATTTGGTACGTCGAGTAAACAAATTTTCCTAATCTTTCTGTTCAAGCGCCATCTAC	0.997 RPM ratio (pull-down/input)
GATGATTGTTCTCCCAGCTGATGAATTCAAAACATCGAGTAAACAAATTTTCCTAATCTTTCTGTTCAAGCGCCATCTAC	1.99 RPM ratio (pull-down/input)
GATGATTGTTCTCCCAGCTGATGAATTGGAAGGCTCGAGTAAACAAATTTTCCTAATCTTTCTGTTCAAGCGCCATCTAC	0.76 RPM ratio (pull-down/input)
GATGATTGTTCTCCCAGCTGATGAATTGCAAACATCGAGTAAACAAATTTTCCTAATCTTTCTGTTCAAGCGCCATCTAC	2.29 RPM ratio (pull-down/input)
GATGATTGTTCTCCCAGCTGATGAATTGCGCTAGTCGAGTAAACAAATTTTCCTAATCTTTCTGTTCAAGCGCCATCTAC	1.06 RPM ratio (pull-down/input)
GATGATTGTTCTCCCAGCTGATGAATTTGCTGTGTCGAGTAAACAAATTTTCCTAATCTTTCTGTTCAAGCGCCATCTAC	1.14 RPM ratio (pull-down/input)
GATGATTGTTCTCCCAGCTGATGAATTTTGATGGTCGAGTAAACAAATTTTCCTAATCTTTCTGTTCAAGCGCCATCTAC	1.04 RPM ratio (pull-down/input)
GATGATTGTTCTCCCAGCTGATGAATTGTCATCATCGAGTAAACAAATTTTCCTAATCTTTCTGTTCAAGCGCCATCTAC	1.34 RPM ratio (pull-down/input)
GATGATTGTTCTCCCAGCTGATGAATTTGGCTATTCGAGTAAACAAATTTTCCTAATCTTTCTGTTCAAGCGCCATCTAC	0.942 RPM ratio (pull-down/input)
GATGATTGTTCTCCCAGCTGATGAATTTATTGTATCGAGTAAACAAATTTTCCTAATCTTTCTGTTCAAGCGCCATCTAC	1.6 RPM ratio (pull-down/input)
GATGATTGTTCTCCCAGCTGATGAATTGCAGTTGTCGAGTAAACAAATTTTCCTAATCTTTCTGTTCAAGCGCCATCTAC	1.34 RPM ratio (pull-down/input)
GATGATTGTTCTCCCAGCTGATGAATTTATTGTCTCGAGTAAACAAATTTTCCTAATCTTTCTGTTCAAGCGCCATCTAC	1.78 RPM ratio (pull-down/input)
GATGATTGTTCTCCCAGCTGATGAATTATTCTGGTCGAGTAAACAAATTTTCCTAATCTTTCTGTTCAAGCGCCATCTAC	1.04 RPM ratio (pull-down/input)
GATGATTGTTCTCCCAGCTGATGAATTCCAGGGTTCGAGTAAACAAATTTTCCTAATCTTTCTGTTCAAGCGCCATCTAC	0.729 RPM ratio (pull-down/input)
GATGATTGTTCTCCCAGCTGATGAATTGTTTGCCTCGAGTAAACAAATTTTCCTAATCTTTCTGTTCAAGCGCCATCTAC	1.96 RPM ratio (pull-down/input)
GATGATTGTTCTCCCAGCTGATGAATTATCTGTGTCGAGTAAACAAATTTTCCTAATCTTTCTGTTCAAGCGCCATCTAC	1.03 RPM ratio (pull-down/input)
GATGATTGTTCTCCCAGCTGATGAATTGTTTACATCGAGTAAACAAATTTTCCTAATCTTTCTGTTCAAGCGCCATCTAC	2.91 RPM ratio (pull-down/input)

Sequence	binding signal
GATGATTGTTCTCCCAGCTGATGAATTCTAAAAATCGAGTAAACAAATTTTCCTAATCTTTCTGTTCAAGCGCCATCTAC	0.995 RPM ratio (pull-down/input)
GATGATTGTTCTCCCAGCTGATGAATTATTGATTTCGAGTAAACAAATTTTCCTAATCTTTCTGTTCAAGCGCCATCTAC	1.72 RPM ratio (pull-down/input)
GATGATTGTTCTCCCAGCTGATGAATTTTGAGAATCGAGTAAACAAATTTTCCTAATCTTTCTGTTCAAGCGCCATCTAC	0.914 RPM ratio (pull-down/input)
GATGATTGTTCTCCCAGCTGATGAATTCGGCCTATCGAGTAAACAAATTTTCCTAATCTTTCTGTTCAAGCGCCATCTAC	0.817 RPM ratio (pull-down/input)
GATGATTGTTCTCCCAGCTGATGAATTTTGTAAATCGAGTAAACAAATTTTCCTAATCTTTCTGTTCAAGCGCCATCTAC	1.5 RPM ratio (pull-down/input)
GATGATTGTTCTCCCAGCTGATGAATTCAAACAATCGAGTAAACAAATTTTCCTAATCTTTCTGTTCAAGCGCCATCTAC	1.81 RPM ratio (pull-down/input)
GATGATTGTTCTCCCAGCTGATGAATTTGCTTTATCGAGTAAACAAATTTTCCTAATCTTTCTGTTCAAGCGCCATCTAC	1.1 RPM ratio (pull-down/input)
GATGATTGTTCTCCCAGCTGATGAATTTCACCATTCGAGTAAACAAATTTTCCTAATCTTTCTGTTCAAGCGCCATCTAC	0.883 RPM ratio (pull-down/input)
GATGATTGTTCTCCCAGCTGATGAATTGTGAAAGTCGAGTAAACAAATTTTCCTAATCTTTCTGTTCAAGCGCCATCTAC	1.01 RPM ratio (pull-down/input)
GATGATTGTTCTCCCAGCTGATGAATTTTACACATCGAGTAAACAAATTTTCCTAATCTTTCTGTTCAAGCGCCATCTAC	1.11 RPM ratio (pull-down/input)
GATGATTGTTCTCCCAGCTGATGAATTTGTAAAATCGAGTAAACAAATTTTCCTAATCTTTCTGTTCAAGCGCCATCTAC	1.24 RPM ratio (pull-down/input)
GATGATTGTTCTCCCAGCTGATGAATTCTATTGTTCGAGTAAACAAATTTTCCTAATCTTTCTGTTCAAGCGCCATCTAC	1.99 RPM ratio (pull-down/input)
GATGATTGTTCTCCCAGCTGATGAATTTCAGTGTTCGAGTAAACAAATTTTCCTAATCTTTCTGTTCAAGCGCCATCTAC	0.983 RPM ratio (pull-down/input)
GATGATTGTTCTCCCAGCTGATGAATTAATATTTTCGAGTAAACAAATTTTCCTAATCTTTCTGTTCAAGCGCCATCTAC	1.78 RPM ratio (pull-down/input)
GATGATTGTTCTCCCAGCTGATGAATTCCATAAGTCGAGTAAACAAATTTTCCTAATCTTTCTGTTCAAGCGCCATCTAC	0.896 RPM ratio (pull-down/input)
GATGATTGTTCTCCCAGCTGATGAATTTCTGTCCTCGAGTAAACAAATTTTCCTAATCTTTCTGTTCAAGCGCCATCTAC	0.915 RPM ratio (pull-down/input)
GATGATTGTTCTCCCAGCTGATGAATTCACCACATCGAGTAAACAAATTTTCCTAATCTTTCTGTTCAAGCGCCATCTAC	1.12 RPM ratio (pull-down/input)
GATGATTGTTCTCCCAGCTGATGAATTTGTACTATCGAGTAAACAAATTTTCCTAATCTTTCTGTTCAAGCGCCATCTAC	1.22 RPM ratio (pull-down/input)
GATGATTGTTCTCCCAGCTGATGAATTGTGGTTATCGAGTAAACAAATTTTCCTAATCTTTCTGTTCAAGCGCCATCTAC	1.27 RPM ratio (pull-down/input)
GATGATTGTTCTCCCAGCTGATGAATTGTTGCACTCGAGTAAACAAATTTTCCTAATCTTTCTGTTCAAGCGCCATCTAC	1.76 RPM ratio (pull-down/input)
GATGATTGTTCTCCCAGCTGATGAATTGTTTCTTTCGAGTAAACAAATTTTCCTAATCTTTCTGTTCAAGCGCCATCTAC	1.58 RPM ratio (pull-down/input)
GATGATTGTTCTCCCAGCTGATGAATTACCATTGTCGAGTAAACAAATTTTCCTAATCTTTCTGTTCAAGCGCCATCTAC	1.04 RPM ratio (pull-down/input)

Sequence	binding signal
GATGATTGTTCTCCCAGCTGATGAATTATATTTATCGAGTAAACAAATTTTCCTAATCTTTCTGTTCAAGCGCCATCTAC	2.43 RPM ratio (pull-down/input)
GATGATTGTTCTCCCAGCTGATGAATTAATTACATCGAGTAAACAAATTTTCCTAATCTTTCTGTTCAAGCGCCATCTAC	1.26 RPM ratio (pull-down/input)
GATGATTGTTCTCCCAGCTGATGAATTTTCATCCTCGAGTAAACAAATTTTCCTAATCTTTCTGTTCAAGCGCCATCTAC	0.875 RPM ratio (pull-down/input)
GATGATTGTTCTCCCAGCTGATGAATTGGAACGTTCGAGTAAACAAATTTTCCTAATCTTTCTGTTCAAGCGCCATCTAC	0.904 RPM ratio (pull-down/input)
GATGATTGTTCTCCCAGCTGATGAATTTACCTCCTCGAGTAAACAAATTTTCCTAATCTTTCTGTTCAAGCGCCATCTAC	1.07 RPM ratio (pull-down/input)
GATGATTGTTCTCCCAGCTGATGAATTACCATTTTCGAGTAAACAAATTTTCCTAATCTTTCTGTTCAAGCGCCATCTAC	1.18 RPM ratio (pull-down/input)
GATGATTGTTCTCCCAGCTGATGAATTAAATCACTCGAGTAAACAAATTTTCCTAATCTTTCTGTTCAAGCGCCATCTAC	1.09 RPM ratio (pull-down/input)
GATGATTGTTCTCCCAGCTGATGAATTTCTTTGTTCGAGTAAACAAATTTTCCTAATCTTTCTGTTCAAGCGCCATCTAC	0.994 RPM ratio (pull-down/input)
GATGATTGTTCTCCCAGCTGATGAATTGGTGTTTTCGAGTAAACAAATTTTCCTAATCTTTCTGTTCAAGCGCCATCTAC	2.65 RPM ratio (pull-down/input)
GATGATTGTTCTCCCAGCTGATGAATTCTAATCCTCGAGTAAACAAATTTTCCTAATCTTTCTGTTCAAGCGCCATCTAC	0.781 RPM ratio (pull-down/input)
GATGATTGTTCTCCCAGCTGATGAATTATTTACTTCGAGTAAACAAATTTTCCTAATCTTTCTGTTCAAGCGCCATCTAC	2.15 RPM ratio (pull-down/input)
GATGATTGTTCTCCCAGCTGATGAATTATGCCACTCGAGTAAACAAATTTTCCTAATCTTTCTGTTCAAGCGCCATCTAC	1.06 RPM ratio (pull-down/input)
GATGATTGTTCTCCCAGCTGATGAATTTATCAAATCGAGTAAACAAATTTTCCTAATCTTTCTGTTCAAGCGCCATCTAC	1.28 RPM ratio (pull-down/input)
GATGATTGTTCTCCCAGCTGATGAATTCCTTTAGTCGAGTAAACAAATTTTCCTAATCTTTCTGTTCAAGCGCCATCTAC	0.819 RPM ratio (pull-down/input)
GATGATTGTTCTCCCAGCTGATGAATTCGATCCGTCGAGTAAACAAATTTTCCTAATCTTTCTGTTCAAGCGCCATCTAC	0.886 RPM ratio (pull-down/input)
GATGATTGTTCTCCCAGCTGATGAATTTCTTGCATCGAGTAAACAAATTTTCCTAATCTTTCTGTTCAAGCGCCATCTAC	1.27 RPM ratio (pull-down/input)
GATGATTGTTCTCCCAGCTGATGAATTAGTTCGTTCGAGTAAACAAATTTTCCTAATCTTTCTGTTCAAGCGCCATCTAC	0.937 RPM ratio (pull-down/input)
GATGATTGTTCTCCCAGCTGATGAATTGTTATTATCGAGTAAACAAATTTTCCTAATCTTTCTGTTCAAGCGCCATCTAC	3.14 RPM ratio (pull-down/input)
GATGATTGTTCTCCCAGCTGATGAATTTTTCGGATCGAGTAAACAAATTTTCCTAATCTTTCTGTTCAAGCGCCATCTAC	0.904 RPM ratio (pull-down/input)
GATGATTGTTCTCCCAGCTGATGAATTACTGACCTCGAGTAAACAAATTTTCCTAATCTTTCTGTTCAAGCGCCATCTAC	0.91 RPM ratio (pull-down/input)
GATGATTGTTCTCCCAGCTGATGAATTATACAGCTCGAGTAAACAAATTTTCCTAATCTTTCTGTTCAAGCGCCATCTAC	1.03 RPM ratio (pull-down/input)
GATGATTGTTCTCCCAGCTGATGAATTGTTTCTCTCGAGTAAACAAATTTTCCTAATCTTTCTGTTCAAGCGCCATCTAC	1.33 RPM ratio (pull-down/input)

Source: paper PMC12820563, “FoxP3 forms a head-to-head dimer in vivo and stabilizes its multimerization on adjacent microsatellites”
